SMILES strings stand for the structures. Compounds without any hit were thinned out: in the full panel of roughly 83,000, 20% have a hit.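 The test compound was applied at a single concentration to cells in 96-well plates for 48 hours, and percent growth was recorded.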 A number with no mark means an inactive call. Calls of active or inactive are those of the source. Rule for the calls: active = growth percent below 10; inactive = the rest.

This assay deals with HL-60(TB) leukemia. In words: NCI-60 one-dose screen, 48 h (100 = growth as untreated, 0 = no growth, -100 = all killed). Conditions: 10 µM unless noted.
Take `CCn1cc(C(=O)NNC(=S)Nc2ccc(C)cc2)c(=O)c2ccc(C)nc21`: the growth is 94.5%.

Regarding `CC[C@@H](C(=O)[C@@H](C)[C@@H](O)[C@H](C)[C@@H]1O[C@@H]([C@@H](CC)C(=O)N(CC)CC)CC[C@@H]1C)C1O[C@]2(C=CC(=O)[C@]3(CC[C@@](C)([C@H]4CC[C@](O)(CC)[C@H](C)O4)O3)O2)[C@H](C)C[C@@H]1C` (some centres not stated), the growth is -36.4% (active). For `Cc1ccc(NCCNCC(C)(C)O)c2c(=O)c3ccc(Cl)cc3sc12`, the growth was -48.3% (active).

For the molecule `Clc1ccc2c(N3CCN(c4ccnc(NC5CCCCC5)n4)CC3)ccnc2c1`, the growth was -13.8% (active). With `O=[N+]([O-])c1ccc(NC(c2ccccc2)c2ccc3cccnc3c2O)cc1` (configuration not stated), the growth was -9.64% (active). The result for `COc1ccc(C2CC(c3ccc(Nc4nc(Nc5ccc(F)cc5)nc(Nc5ccc(Cl)cc5)n4)cc3)=NN2C(C)=O)cc1` (configuration not stated) reads 206%.

With `CCN(CC)c1ccc(C(=N)c2ccc(N(C)C)cc2)cc1`, the growth is 11.1%. For `Cc1cccc(/C=C/c2c(C(=O)/C=C/c3ccccc3)c(C)nc3ccccc23)c1`, the growth is -15.8% (active). As to `S=C(Nc1ccc(Cl)cc1)Nc1ccc(Cl)cc1` (tested in a mixture with another compound), the growth was 8.57% (active). Regarding `Cc1c(Cl)ccc2c(C(=O)Cl)cc(-c3ccccc3)nc12`, the growth is 88.9%. As to `C=C1CC[C@@H]2[C@](C)(COC(C)=O)[C@H](OC(C)=O)CC[C@@]2(C)[C@@H]1CC(NCc1ccc(F)cc1)C1=CCOC1=O` (some centres not stated), the growth was -9.52% (active). With `FC(F)(F)c1ccc(-c2cnc(Br)nc2NC2CCCCCC2)cc1`, the growth is 8.9% (active). With `c1ccc2c(c1)CCCc1nnc3nc4ccccc4n3c1-2`, the growth was 34.2%. The value for `COc1ccc(OCC(CO)N2CCN(c3ccccc3)CC2)cc1` (configuration not stated) was 123%; that for `O=C(Nc1cccc(Oc2nnc(Cl)c3ccccc23)c1)Nc1ccc(Cl)c(C(F)(F)F)c1` was -16.7% (active); that for `Cn1ccnc1C(=O)/C=C/c1ccc(CC(=O)Nc2ccc(Br)cc2)cc1` was 0.748% (active).

For `CN(C)c1ccc(-n2nc3ccccc3n2)cc1`, the growth is 90.5%. Regarding `COc1cc(C(=O)/C=C/c2c(-c3cccs3)nc3sc(C)cn23)cc(OC)c1OC`, the growth is -18.4% (active).

Turning to `CCOC(=O)/C(C)=C\c1ccc(OC)c(OC)c1`, the growth is 88.4%. The result for `COc1ccc(-c2cc(-c3cccnc3)nc(S(=O)(=O)CC(=O)Nc3ccc(C)cc3)c2C#N)cc1OC` reads 113%; that for `Fc1cc(C(F)(F)F)ccc1-c1cncnc1NC1CCCCCC1`, 86.4%; that for `CN(C)CCS(=O)(=O)CCN(C)C`, 110%. The value for `CC(=O)SC1CC(=O)C=C2CCC3C4CCC(=O)OC4(C)CCC3C21C` (configuration not stated) was 103%; that for `C=CC(O)CCC` (configuration not stated) was 88.3%. With `NC(=O)c1c(NC(=O)c2ccccn2)sc2c1CCC(=O)C2`, the growth is -0.0087% (active). On to `CCn1cnc(C[C@H](NC(=O)[C@@H](NC(=O)Nc2cc(C(F)(F)F)cc(C(F)(F)F)c2)C(C)C)C(=O)OC)c1`, for which the growth is -75.7% [100 µM] (active). The result for `O=C1Nc2ccc(Br)cc2C1=N/C=c1\[nH]c(=O)/c(=C/c2ccc(Cl)cc2)s1` reads 100%.

As for `CC(C)(C)c1ccc(S(=O)(=O)N[C@H]2CC[C@H]3[C@@H]4CCc5cc(O)ccc5[C@H]4CC[C@]23C)cc1`, the growth was 23%. The result for `COC(=O)CCc1cc(O)c2c(c1)[C@@H](C(=O)OC)[C@H](c1ccc(O)c(O)c1)O2` reads 9.9% (active). The value for `N=c1n(Cc2ccccc2)c(N)cc(=O)n1Cc1ccccc1` was 11.3%; that for `O=C1CN(CCN2CC(=O)N(Cc3ccccc3)C(=O)C2)CC(=O)N1Cc1ccccc1` was 97.7%; that for `CC(=O)OC[C@H]1O[C@@H](n2c(=O)cc(N)[nH]c2=O)C(OC(C)=O)[C@@H]1OC(C)=O` (some centres not stated) was 107%. For the molecule `CC[N+](CC)(CCOCCOCC[N+](CC)(CC)Cc1ccc([N+](=O)[O-])cc1)Cc1ccc([N+](=O)[O-])cc1`, the growth is 93.4%.

For `CCCN1C(=O)N(CCC)C2C1NC(=S)N2/N=C/C=C/c1ccccc1OC` (configuration not stated), the growth was -42.1% (active). The result for `N=C(N)c1ccc(-c2ccc(-c3ccccc3)s2)nc1` reads 16.6%. The result for `O=C(Nc1cccc(F)c1)Nc1cccc(Cl)c1` reads -10.6% (active); that for `CCOC(=O)C/C(=N\Nc1cc(=O)[nH]c2ccc(Br)cc12)C(=O)OCC`, -7.84% (active).

Source of the values: PubChem BioAssay (NCI).
